# Measured values reported in the OligoGym collection.
# Molecular target: TIMM44
# Assay: pooled miR-30 sensor sort-seq; sequence = guide strand
# Conditions: shRNA
# Further: reference of the scale not given here.
row,Sequence,sensor-assay potency score (higher = more potent)
1,TTCTCTTCCGGAGTCGCTGGGG,-0.531
2,TGACATTATCTAGCAAGCCGGA,-1.13
3,ATCTTCATCTCGAAGAACCGGT,-0.094
4,TTGTTTGACATTATCTAGCAAG,-0.93
5,TTGACATTATCTAGCAAGCCGG,-1.12

# Molecular target: TIMM50
# Assay: as above
# Conditions: shRNA
row,Sequence,sensor-assay potency score (higher = more potent)
1,TAGACGACGCTCACAGTCCCAC,-0.936
2,TTGCTTCTGACTAGTCTCCTGG,-0.18
3,TATCAATGAGTGGAAACGCAGT,-1.04
4,TTGAAATATTTGTATGTCCGGC,-0.0672
5,TGTCCATCCATGTATCTTGTGG,-0.521
6,TACATGGTGTCCATCCATGTAT,-1
7,TTTGCTTCTGACTAGTCTCCTG,-0.00854
8,ATTCAGACATGAAATATCCTTT,0.389
9,TGAAATATCCTTTACATGGTGT,0.0469
10,TGATCATCTGTCTATAATCTTT,-1.49
11,TTCTGCTTGTTGGACTTGGAGA,-1.03
